The list is not random: actives were taken first. Their share in the collection is about 12%.
Pf growth 48h = Primary qHTS for delayed death inhibitors of the malarial parasite plastid, 48 hour incubation; Potency, µM (series often up to 28.7 µM), actives largely listed as inhibitors; hit rate 5.9% among 310,000; P. falciparum luciferase growth in erythrocytes, 48 h
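Here the parasites carry a stable luciferase gene and grow inside erythrocytes in Albumax-based RPMI medium with compound for one erythrocytic cycle. Activity is scored as loss of luminescent signal.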
SARS PLP yeast = qHTS of Yeast-based Assay for SARS-CoV PLP; hit rate 0.19% among 330,000; S. cerevisiae expressing SARS-CoV PLpro, growth rescue; AID 485353, 2010; Potency, µM (series often up to 32.9 µM), usual class: activators; calls by dose curve; further: nearly all actives have a fitted effect of over 55% in size
HCV inhibitor = qHTS Assay for Inhibitors of Hepatitis C Virus (HCV) | Huh7.5.1 HCVcc-Cre infection, luciferase reporter, 44 h | Potency, µM (highest dose often 41.8 µM), most hits filed as inhibitors | hit rate 3.4% among 340,000
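Infectious HCVcc-Cre (~0.5 moi) was added to cells just after compound, with cells seeded 4 h earlier at 1,000 per well. Luciferase activity after 44 h culture reported infection; substrate was incubated 15 min at room temperature before reading.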
Pf growth 96h = Primary qHTS for delayed death inhibitors of the malarial parasite plastid, 96 hour incubation | hit rate 6.9% among 320,000 | Potency, µM (titrated, usually from 28.7 µM), actives largely listed as inhibitors | AID 504834, 2011 | P. falciparum luciferase reporter growth, 96 h
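Two-generation exposure (96 h) targets delayed-death phenotype. Reporter parasites carrying integrated firefly luciferase, in red cells at 2% hematocrit and 0.05% parasitemia final, kept at 37 C, 5% CO2; luminescence loss indicates inhibition.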
NS1 inh = qHTS Assay for Inhibitors of Influenza NS1 Protein Function; Potency, µM (titrated, usually from 46.1 µM); hit rate 0.4% among 270,000; AID 2326, 2010; calls by dose curve; further: actives are rising curves; nearly all actives have a fitted effect of over 50% in size
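Compounds were scored for reversing the slow growth caused by influenza A NS1 in S. cerevisiae, measured by optical density at 600 nm. Assay medium contained 2% galactose at pH 6.0; NS1-free yeast of the same strain were the positive control.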
AMA1 RON2 block = qHTS for Inhibitors of AMA1-RON; Towards Development of Antimalarial Drug Lead: Primary Screen; AlphaScreen AMA1-biotinylated RON2 peptide binding; Potency, µM (doses to about 58.2 µM), usual class: inhibitors; AID 720542, 2013; hit rate 0.2% among 360,000; further: nearly all actives have a fitted effect of over 45% in size
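AMA1 (3D7) with his tag at 25 nM final met compounds first, then biotinylated RON2 peptide at 25 nM; detection used donor plus acceptor beads, 10 µg/mL apiece, read by AlphaScreen after 30 min at room temperature.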
Each line names hits and unclear results; the compound was inactive in the other large screens; ! = not active in a repeat. Unless noted, the call rests on the fitted dose curve; in most records, active means well fitted curve in the direction sought with a large enough effect; inconclusive means small, poorly fitted or top-dose-only effect, or another doubt; inactive means no such curve, though single readings can be large; an effect the other way counts as inactive or inconclusive.

c1ccc(-c2cc(-c3nnc4n3N=C(c3ccc5ccccc5c3)CS4)[nH]n2)cc1	Pf growth 48h 12µM, Pf growth 96h inconclusive, NS1 inh inconclusive
COn1c(SCc2cccc(Cl)c2)nc2ccccc2c1=O	Pf growth 48h inconclusive, HCV inhibitor inconclusive, Pf growth 96h 10.4µM
CCN(CC)C(=O)CSc1nc2ccccc2c(=O)n1OC	Pf growth 96h 13.1µM
COC(=O)c1sccc1NC(=O)Nc1cc(C)cc(C)c1	Pf growth 96h 4.7µM
N=C1c2ccccc2CN1NC(=O)C1CC1	none
CCOC(=O)c1nc2cc3n(c(CC(C)C)c-2c1C)CC(C)=C3C	Pf growth 48h 1.2µM, Pf growth 96h 3.3µM
Cc1ccc(N2Cc3ccccc3C2=N)cc1[N+](=O)[O-]	none (no result: NS1 inh)
O=C(CC(c1ccccc1)c1ccccc1)Nc1ccc(O)cc1	none
COc1ccc(OC)c(C2=Nn3c(nnc3-c3cccc(OC(C)C)c3)SC2)c1	Pf growth 48h 8.3µM, HCV inhibitor 10µM, Pf growth 96h inconclusive
CN(C)c1oc(-c2ccc(OCc3ccccc3)cc2)nc1C#N	HCV inhibitor inconclusive, Pf growth 96h 5.2µM
CCOC(=O)c1nc2cc3n(c(C)c-2c1C)C(C)C(C)=C3C (configuration not stated)	Pf growth 48h 7.4µM, HCV inhibitor inconclusive, Pf growth 96h 2.3µM
COC(=O)c1c(NC(=O)CC2SC(N)=NC2=O)sc(C)c1C (configuration not stated)	Pf growth 96h inconclusive
Nc1nc2ccc(NC(=O)c3ccco3)cc2s1	none
O=[N+]([O-])c1cc2cccnc2c2ncccc12	Pf growth 48h 4.65µM, HCV inhibitor inconclusive, Pf growth 96h 9.28µM
COC(=O)c1sccc1NC(=O)/C=C/c1ccc(Cl)cc1	Pf growth 96h 13µM
Cc1cccc(-c2nnc3n2N=C(c2ccccc2)CS3)c1	HCV inhibitor inconclusive, Pf growth 96h inconclusive (no result: Pf growth 48h)
COc1ccc(C2=Nn3c(nnc3-c3ccncc3)SC2)cc1	none (no result: Pf growth 48h)
CC1(C)CC(=O)C2=C(C1)Nc1cc3c(cc1C2c1ccc2c(c1)OCO2)OCO3 (configuration not stated)	none (no result: Pf growth 48h)
Cc1ccc(C(C)C)cc1OCCn1cncn1	none
CC(/C=C1\SC(=S)N(CCC(=O)Nc2ccc(O)cc2)C1=O)=C\c1ccccc1	Pf growth 48h inconclusive, HCV inhibitor 7.9µM
CC(C)(C)C(=O)N1CCN(c2ccc(NC(=O)c3ccc4c(c3)OCCO4)cc2)CC1	Pf growth 48h inconclusive, HCV inhibitor 10µM
N#Cc1cc([N+](=O)[O-])cnc1N(CCO)CCO	none
Oc1ccc(Br)cc1CNc1ccccn1	Pf growth 48h inconclusive, Pf growth 96h 6.57µM
COc1ccccc1C(=O)COC(=O)CNS(=O)(=O)c1ccc(C)cc1	none (no result: NS1 inh)
CCOC(=O)CSc1nnc(NC(=O)CN2CCCCC2)s1	Pf growth 48h inconclusive
CCCN(CC(=O)Nc1ccccc1C)C(=O)/C=C/c1ccc(S(=O)(=O)N2CCCCCC2)cc1	Pf growth 48h 13µM, HCV inhibitor inconclusive, Pf growth 96h inconclusive (no result: NS1 inh)
CCOC(=O)C1=C(C)N(C[C@@H]2CC[C@@H](Cc3ccc4cc(OC)ccc4c3)O2)C(=O)NC1c1ccccc1 (some centres not stated)	HCV inhibitor inconclusive (no result: Pf growth 48h, Pf growth 96h, NS1 inh)
Cc1ccc(Cn2ccc(NC(=O)c3cc(-c4ccco4)on3)n2)cc1	Pf growth 48h 10.4µM (no result: HCV inhibitor)
CC1CC(Nc2ccccc2)c2ccccc2N1C(=O)c1cccnc1 (configuration not stated)	Pf growth 48h inconclusive, HCV inhibitor 5.62µM
CCCC(=O)NC(c1ccc(Cl)cc1)c1ccc2cccnc2c1O (configuration not stated)	Pf growth 48h inconclusive, HCV inhibitor 1.78µM
COc1ccc(O[C@H]2C=C[C@@H](c3ccccc3)O[C@@H]2COC(=O)CC/C(C)=N/O[C@@H](C)CN2CCCCc3nc(C)c(C)cc32)cc1	Pf growth 48h 5.86µM, Pf growth 96h 8.28µM (no result: AMA1 RON2 block)
Cn1c(SCc2ccc(Br)cc2)nc2ccccc2c1=O	HCV inhibitor inconclusive, Pf growth 96h inconclusive
CCCOC(=O)c1ccc(Oc2cn[nH]c2-c2ccc(OCC(=O)NN)cc2O)cc1	Pf growth 48h inconclusive, Pf growth 96h 9.28µM, NS1 inh inconclusive
COc1ccc(NC(=O)CCS(=O)(=O)c2ccc3c(c2)oc(=O)n3C)cc1OC	Pf growth 96h inconclusive
CCN(CC)CCCNC(=O)c1cc2c(-c3ccc(Cl)cc3)nn(C)c2s1	HCV inhibitor 11.2µM, Pf growth 96h inconclusive (no result: Pf growth 48h)
CC1CC(C)CN(C(=O)c2ccc3c(=O)n(Cc4ccc5c(c4)OCO5)c(=S)[nH]c3c2)C1 (configuration not stated)	Pf growth 96h 7.4µM
Cc1cccc(CCNC(=O)C2CC(O)CN2C(=O)Nc2ccccc2)c1 (configuration not stated)	none (no result: Pf growth 48h, SARS PLP yeast, HCV inhibitor, Pf growth 96h, NS1 inh)
CC(C)NCc1cc(Br)ccc1OCc1ccccc1	none (no result: NS1 inh)
C/C(=N\O)C(C)(C)Nc1ccccc1F	none
CCCS(=O)(=O)c1c(S(=O)(=O)CCC)c2cnccn2c1C(=O)c1ccc(F)cc1	Pf growth 48h 13.1µM
O=C(CN(Cc1ccc2c(c1)OCO2)C(=O)CNC(=O)c1ccco1)NC1CCCCC1	Pf growth 96h 7.38µM
COc1ccc(CN2CSC(=S)N(Cc3ccc(OC)cc3)C2)cc1	Pf growth 48h 12µM, Pf growth 96h inconclusive
Cn1cc(S(=O)(=O)c2ccccc2)n(C)c1=O	none
CCOC(=O)c1nnc2cc(C)nn2c1C	none
O=C(Nc1nc2cc(Cl)ccc2s1)C1CCCN(S(=O)(=O)c2cccc3cccnc23)C1 (configuration not stated)	HCV inhibitor 11.2µM, Pf growth 96h 11.7µM (no result: Pf growth 48h)
O=c1cc(CN2CC(O)Cc3ccc4ccccc4c32)nc2sccn12 (configuration not stated)	Pf growth 96h inconclusive
COc1ccc(CNC(=O)CCS(=O)(=O)c2ccc3c(c2)oc(=O)n3C)cc1	Pf growth 96h 8.28µM
CCCCCn1c(=O)[nH]c2cc(C(=O)N3CCN(Cc4ccc5c(c4)OCO5)CC3)ccc2c1=O	HCV inhibitor 2.8µM
O=C(CN1CCN(C(=O)CNC(=O)c2ccc(-c3ccccc3)cc2)CC1)Nc1ccccc1Cl	none (no result: Pf growth 48h, SARS PLP yeast, HCV inhibitor, Pf growth 96h, NS1 inh)
COc1ccc(N(C(=O)Cc2cccs2)C(C(=O)NC2CCCC2)c2ccncc2)cc1 (configuration not stated)	none
Cc1ccc(C(=O)NC(NC(=S)Nc2ccc(S(N)(=O)=O)cc2)C(Cl)(Cl)Cl)cc1 (configuration not stated)	none
CN(C)C(CNC(=O)c1cccc(C(F)(F)F)c1)c1ccco1 (configuration not stated)	none
O=C(NCc1cn(-c2ccccc2)nc1-c1ccc(F)cc1)c1cccc([N+](=O)[O-])c1	HCV inhibitor inconclusive, Pf growth 96h inconclusive
COc1ccc(CCn2c(C)cc(C(=O)CSc3nnc(N)s3)c2C)cc1	Pf growth 48h inconclusive, Pf growth 96h 9.28µM, NS1 inh inconclusive

Compound activity as filed in PubChem.
